# GPR151 activ = activates the human receptor GPR151 | Q8TDV0 | PathHunter beta-arrestin GPR151 cells, luminescence | activation, % at 11.2 µM | 650,000 tested, 1% active | AID 1508602; in the data active = activation above about 4.9%;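 also: 0% = median of compound wells and 100% = cells with positive control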
# MITF inh = human MITF inhibition, primary screen | AlphaScreen MITF homodimerization, bead proximity signal | 650,000 tested, 0.91% active | inhibition, % at 2.6 µM; in the data active = inhibition above about 50%;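 also: 0% = vehicle wells with protein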
# Target sequence (O75030 whole entry, looked up): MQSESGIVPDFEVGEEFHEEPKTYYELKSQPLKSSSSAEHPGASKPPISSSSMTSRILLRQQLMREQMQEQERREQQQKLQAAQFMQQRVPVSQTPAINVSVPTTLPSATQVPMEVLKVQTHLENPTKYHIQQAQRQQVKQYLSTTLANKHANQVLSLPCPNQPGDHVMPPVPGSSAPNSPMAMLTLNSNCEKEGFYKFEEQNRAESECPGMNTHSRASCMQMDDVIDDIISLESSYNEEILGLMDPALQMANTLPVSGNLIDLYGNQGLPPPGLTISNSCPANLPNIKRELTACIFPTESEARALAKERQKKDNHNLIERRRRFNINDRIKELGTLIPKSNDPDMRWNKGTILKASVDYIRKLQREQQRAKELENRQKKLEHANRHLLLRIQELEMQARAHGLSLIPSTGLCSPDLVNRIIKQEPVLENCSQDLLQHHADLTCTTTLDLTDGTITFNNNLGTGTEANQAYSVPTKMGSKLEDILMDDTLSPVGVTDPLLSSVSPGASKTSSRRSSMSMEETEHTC
# TEAD-YAP inh = TEAD-YAP interaction inhibition | HEK-TIYL cells, TEAD-Gal4/YAP UAS-luciferase luminescence | inhibition, % at 9.12 µM | 640,000 tested, 1.4% active; in the data active = inhibition above about 32%;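 also: 0% = median of test compound wells and 100% = reference inhibitor wells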
# FBW7 activator = human FBW7 E3 ligase activation, primary screen | Q969H0 | AlphaScreen FBW7–phospho-cyclin E peptide binding, activator screen | normalized activity (activation), % at 26.1 µM | 650,000 tested, 0.13% active | AID 1259310; in the data active = normalized activity above about 1.9%;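 also: purified mutant Fbw7 with reduced substrate affinity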
# MITF inh conf = human MITF inhibition, confirmation; shares compounds with MITF inh; AlphaScreen MITF homodimerization, biotin/His-MITF beads; inhibition, % at 2.6 µM; 4,700 tested, 16% active; AID 1259372;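 active = inhibition above a cutoff derived from the DMSO control wells, cut at about 28% in these data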;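 also: 0% = MITF dimer wells with DMSO only; inhibitors lower the bead chemiluminescence by keeping MITF from dimerizing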
# AS interf DR = AlphaScreen optical interference, dose response counter-screen; shares compounds with MITF inh; AlphaScreen optical interference counterscreen, cell-free; IC50, µM; 480 tested, 6% active; call rule not given here
# AlphaScreen intf2 = counter-screen: compounds optically interfering with AlphaScreen; shares compounds with MITF inh; LysRS AlphaScreen counterscreen, signal interference, triplicate; inhibition, % at 2.6 µM; 4,700 tested, 7.6% active;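 active = inhibition above a cutoff derived from the DMSO control wells, cut at about 30% in these data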
# * marks the source's active call; other numbers are inactive results; / = no result shown. The list is not random: actives were taken first. Their share in the collection is about 3.5%.
SMILES,GPR151 activ,MITF inh,TEAD-YAP inh,FBW7 activator,MITF inh conf,AlphaScreen intf2,others
COc1ccc(OC)c(CN2CCN(Cc3ccc(OC)c(OC)c3OC)CC2)c1,-1,32,-5,0,/,/,
COc1ccc(NS(=O)(=O)c2ccc3c(c2)OCCO3)c(OC)c1,0,85*,9,0,-2,-2,
COc1ccc(CCNS(=O)(=O)c2cc(Br)cnc2N)cc1OC,0,4,-2,0,/,/,
CN(C)S(=O)(=O)c1ccc(NC(=O)CSc2nccc(-c3ccc(F)cc3)n2)cc1,4,21,0,0,/,/,
O=C(NCc1ccccc1F)C1CN(c2nc3ccccc3s2)C1,1,2,-36,0,/,/,
CC(C)N1CCN(C(=O)c2ccncc2)CC1,-1,78*,1,0,-3,0,
COc1ccccc1-c1cc(C(F)(F)F)nc(S(=O)(=O)CCCC(=O)Nc2ccc(F)c(Cl)c2)n1,1,54*,-1,0,-9,-2,
C=CCNCCOCCOc1ccc(Cl)cc1C(C)(C)C,0,69*,-2,0,2,6,
O=C(C1CCCN(Cc2cccnc2)C1)N1CCCCC1 (stereo not given),1,104*,10,0,-26,-5,
COc1ccc(CCNSc2ccccc2[N+](=O)[O-])cc1OC,0,-2,1,0,/,/,
CC(=O)c1ccc(OCC(O)CN(C)CCC#N)cc1 (stereo not given),1,66*,-3,0,4,4,
COc1ccc(-n2c(SCC(=O)NCc3cccs3)nnc2-c2cccnc2)cc1,0,5,2,0,/,/,
CCn1c2ccccc2c2cc(CN3CCN(C(=O)c4ccc(OC)cc4)CC3)ccc21,1,48,7,0,/,/,
O=[N+]([O-])c1ccc(CN2CCN(Cc3cccnc3)CC2)cc1,-1,64*,-4,0,-21,2,
COc1cc(C(=O)N2CCN(Cc3cccc4ccccc34)CC2)cc(OC)c1OC,-2,57*,7,0,5,8,
O=S(=O)(Nc1ccc(O)c(Br)c1)c1ccc(F)cc1,0,-2,4,0,/,/,
COc1cc(OC)c(OC)cc1CN1CCN(Cc2ccccc2Cl)CC1,-1,75*,3,0,8,14,
COc1cccc(C2=CC(c3cccc(OC)c3OC)n3nnnc3N2)c1 (stereo not given),0,-1,30,0,/,/,
CCCS(=O)(=O)N1CCN(Cc2cc(Br)ccc2OC)CC1,-1,54*,18,0,8,16,
COC(=O)c1c(C)oc2c1cc(NS(=O)(=O)c1cc(C)ccc1C)c1ccccc12,5,-8,-8,0,/,/,
CCS(=O)(=O)N1CCN(Cc2ccccc2OC)CC1,-1,58*,3,0,7,11,
CS(=O)(=O)N(CC(=O)Nc1c(F)cccc1F)c1ccc(Oc2ccccc2)cc1,0,60*,-4,0,10,17,
CN(CCOC(=O)/C=C/c1ccco1)Cc1ccccc1,-2,68*,2,0,62*,9,
COc1ccccc1-n1c(=S)sc2c(=O)n(-c3ccccc3)c(SCC(=O)c3ccc(Cl)cc3)nc21,0,68*,-9,0,0,0,
CC(C)N(CCNc1nc(N2CCc3ccccc3C2)nc2c1ncn2C(C)C)C(C)C,0,0,-9,0,/,/,
SMILES,GPR151 activ,MITF inh,TEAD-YAP inh,FBW7 activator,MITF inh conf,AlphaScreen intf2,others
NC(=O)c1nonc1NCn1nnc2ccccc21,-1,1,7,0,/,/,
C/C=C/c1ccc(OCCCCN2CCNCC2)c(OC)c1,0,59*,-11,0,6,1,
CCC(Nc1ccc(Br)cc1)C(=O)N/N=C/c1cc(OC)ccc1O (stereo not given),1,4,22,0,/,/,
Cn1c(-c2ccc(Br)cc2)cnc1NCc1ccc(C#N)cc1,0,33,-17,0,/,/,
Cc1cccc(N2C(=O)C3C4C=CC(O4)C3C2=O)c1C (stereo not given),0,51*,6,-1,-1,10,
COc1ccc(-c2ccc(NCCCN(C)C)nc2)cc1,0,-12,4,0,/,/,
COc1ccc(C(=O)Nc2cc(-c3nc4cc(C)ccc4o3)ccc2Cl)cc1Br,-1,59*,-31,0,6,14,
COc1cccc(CN2CCC(N3CCN(c4ccccc4)CC3)CC2)c1OC,0,56*,5,0,-9,-3,
CN1CCN(c2ccc(-c3nc(NCCOc4ccccc4)c4ncn(-c5ccsc5)c4n3)cc2)CC1,0,6,11,0,/,/,
O=C(O)CCC(=O)N(C1CC1)C1CCN(CCc2ccccc2)CC1,0,6,0,0,/,/,
CCOC(=O)c1nc(-c2ccccc2)oc1C(F)(F)F,0,10,2,0,/,/,
O=[N+]([O-])c1ccc(N2CCN(Cc3ccncc3)CC2)cc1,1,61*,8,0,0,-1,
O=c1[nH]c(O)c(C=Nc2ccc(Cl)cc2[N+](=O)[O-])c(=O)[nH]1,1,-2,2,-1,/,/,
COc1cccc(NC(=O)c2sc3nc(N)c(C#N)c(-c4ccc(C(C)C)cc4)c3c2N)c1,1,52*,-5,0,-2,-8,
Cc1nc2ccc(Cl)cn2c1C(=O)NN=C1CCCCC1,0,0,11,0,/,/,
COc1cc(C)ccc1OCCCCN1CCNCC1,0,63*,2,0,6,0,
COc1cccc(NC(=O)NCCCNc2nc3cc4c(cc3cc2C#N)OCO4)c1,0,-2,-4,0,/,/,
COc1cc(Nc2nc(Nc3ccccc3)nc3nc[nH]c23)cc(OC)c1OC,1,8,18,0,/,/,
O=[N+]([O-])c1cccc(CN2CCN(c3ccccn3)CC2)c1,1,51*,-2,1,4,-2,
O=C(c1ccncc1)N1CCN(Cc2ccc3ccccc3c2)CC1,1,79*,5,0,-17,-5,
COc1cc(/C=C2\N=C(c3ccccc3F)OC2=O)cc(Br)c1OC(C)=O,0,-15,6,0,/,/,
CC(=O)N(C)c1ccc(OCC(O)CN2CCN(C)CC2)cc1 (stereo not given),-2,60*,-3,0,14,18,
O=C(C1CCN(Cc2ccccc2O)CC1)N1CCc2ccccc2C1,0,38,15,0,/,/,
COc1ccc(C(N)c2nccn2C)cc1OC (stereo not given),-1,64*,-2,0,26,61*,
O=Cc1ccccc1OCc1ccc2c(c1)OCO2,-4,7,-51,0,/,/,
Nc1ccccc1SC1=CS(=O)(=O)c2ccccc21,0,6,-5,0,/,/,
CC1CCCCC12NC(=O)N(CC(=O)OCC(=O)Nc1ccc(Cl)cn1)C2=O (stereo not given),2,-2,-1,0,/,/,
O=C(NCCSc1ccccc1)c1cccnc1,0,77*,-38,0,-1,-3,
O=C1CCCC2=C1C(c1ccc([N+](=O)[O-])o1)C1=C(CCCC1=O)O2,0,67*,-7,0,62*,8,AS interf DR=>7.1
O=C(CSc1ccsc1[N+](=O)[O-])NCC1CCCO1 (stereo not given),0,-1,2,0,/,/,

# Screening data from PubChem BioAssay.
